Experimental data reported in PubChem BioAssay (NCI).
The panel holds about 83,000 compounds, 20% with a hit somewhere; the sample as a whole holds those more often.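 Method: cells in 96-well plates; compound added at one concentration; 48 h incubation; percent growth measured; values under 10 scored active.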 A number with no mark means an inactive call. Activity calls are given as the source filed them.

How the values were obtained:
Experiment in all cases: NCI-60 one-dose screen, 48 h (100 = growth as untreated, 0 = no growth, -100 = all killed)
Conditions in all cases: 10 µM unless noted
DU-145 prostate = tested on: DU-145 prostate
K-562 leukemia = tested on: K-562 leukemia
MALME-3M melanoma = tested on: MALME-3M melanoma
MDA-MB-231 breast = tested on: MDA-MB-231 breast
RXF 393 renal = tested on: RXF 393 renal
SF-268 CNS = tested on: SF-268 CNS
SF-295 CNS = tested on: SF-295 CNS
SF-539 CNS = tested on: SF-539 CNS
UACC-257 melanoma = tested on: UACC-257 melanoma
M14 melanoma = tested on: M14 melanoma
HCT-15 colon = tested on: HCT-15 colon
HT29 colon = tested on: HT29 colon
SNB-75 CNS = tested on: SNB-75 CNS
SNB-19 CNS = tested on: SNB-19 CNS
U251 CNS = tested on: U251 CNS
PC-3 prostate = tested on: PC-3 prostate
SK-MEL-5 melanoma = tested on: SK-MEL-5 melanoma
UACC-62 melanoma = tested on: UACC-62 melanoma
LOX IMVI melanoma = tested on: LOX IMVI melanoma
SK-MEL-28 melanoma = tested on: SK-MEL-28 melanoma

Row | SMILES | growth (DU-145 prostate) | growth (K-562 leukemia) | growth (MALME-3M melanoma) | growth (MDA-MB-231 breast) | growth (RXF 393 renal) | growth (SF-268 CNS) | growth (SF-295 CNS) | growth (SF-539 CNS) | growth (UACC-257 melanoma) | growth (M14 melanoma) | growth (HCT-15 colon) | growth (HT29 colon) | growth (SNB-75 CNS) | growth (SNB-19 CNS) | growth (U251 CNS) | growth (PC-3 prostate) | growth (SK-MEL-5 melanoma) | growth (UACC-62 melanoma) | growth (LOX IMVI melanoma) | growth (SK-MEL-28 melanoma)
1 | FCc1nc2nc(Cl)c(Cl)nc2[nH]1 | 104% | 93% | 97.3% | 128% | 105% | 94.9% | 93.7% | 100% | 99.2% | 107% | 103% | 99.4% | 91.2% | 94.9% | 101% | 95.2% | 99.4% | 94.9% | 95.3% | 105%
2 | CCCCCCCC(=O)Nc1nc2[nH]c(CN3CCN(Cc4cccc(I)c4)CC3)c(CN3CCN(Cc4cccc(I)c4)CC3)c2c(=O)[nH]1 | -83.5% (active) | -43.8% (active) | -49.9% (active) | -89.8% (active) | -96.1% (active) | -82.9% (active) | -69.5% (active) | -89.4% (active) | -33% (active) | -56.6% (active) | -91.5% (active) | -69.8% (active) | -73.2% (active) | -87.5% (active) | -94.6% (active) | -45.7% (active) | 2.56% (active) | -98.1% (active) | -96.6% (active) | -78.1% (active)
3 | NNC(=O)/C(=C\c1ccc([N+](=O)[O-])cc1)CC(=O)c1ccc(Cl)c(Cl)c1 | 88.7% | 88.8% | 94.3% | 89% | 97.8% | 65.1% | 93.6% | 98.1% | 91.1% | 85.6% | 89.6% | 88.4% | 63.3% | 89.6% | 91.8% | 79.4% | 93.6% | 73.8% | 71.3% | 103%
4 | COc1ccc2nc(N=Nc3c(O)ccc4ccccc34)sc2c1 | 37.1% | 19.1% | 57.5% | 45.2% | 52.4% | 33.4% | 16.5% | 22.9% | 36.9% | 1.92% (active) | 31.4% | 28.2% | 49.4% | 31.8% | 23.1% | 49.1% | 4.14% (active) | 7.36% (active) | 12.8% | 35.5%
5 | O=C1c2ccccc2-c2c1c1c(NCCCO)nc3ccccc3c1n2Cc1ccccc1 | 13.2% | 16.9% | -54.6% (active) | -2.22% (active) | -52.2% (active) | -5.13% (active) | 23.1% | -49.2% (active) | 56.5% | -53% (active) | 66% | 5.61% (active) | -1.82% (active) | 16.7% | 7.89% (active) | 33.8% | -82.6% (active) | 17.5% | 2.25% (active) | -3.55% (active)
6 | CCCCCCc1nc2nc(Cl)c(Cl)nc2[nH]1 | 72.5% | 39% | 46.6% | 89.4% | 90.4% | 83.3% | 58% | 65.3% | 54.9% | 89.6% | 57.2% | 77.3% | 53.2% | 65.6% | 49% | 47.9% | 16.2% | 38.4% | 53.7% | 
7 | COc1cccc(NC(=O)c2cccc(-c3cc(=O)c4c(OC)c(OC)c(OC)cc4o3)c2)c1 | 71.8% | 40.3% | 84.8% | 59.6% | 47.9% | 63.1% | 70.8% | 77.5% | 92.4% | 73.5% | 54.7% | 50.8% | 89.8% | 82.5% | 62.1% | 57.1% | 63.9% | 62.1% | 49.9% | 
8 | CCOc1cc(CNc2ccc(N3CCOCC3)c(C(=O)O)c2)ccc1OC | 101% | 101% | 105% | 92.3% | 99.3% | 97.8% | 104% | 104% | 93.9% | 96.5% | 96.4% | 98.1% | 108% | 94.6% | 103% | 98.9% | 99.8% | 90.3% | 99.5% | 100%
